This passage reports growth results from PubChem BioAssay (NCI).

Each structure is given as a SMILES string. This is part of a sample that, as a whole, favours compounds with a hit. Of some 83,000 tested, about 20% had one in any assay.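 Results are percent growth after 48 hours of single-concentration exposure. 100 means growth as in untreated cells, lower positive values show inhibition; negative values down to -100 show cell death.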 Unmarked numbers belong to inactive results. Active and inactive are the calls of the source. How the source made its calls: active means growth percent below 10; inactive means the rest.

This test has as its system HL-60(TB) leukemia. The experiment in a line: NCI-60 one-dose screen, 48 h (100 = growth as untreated, 0 = no growth, -100 = all killed). Particulars: 10 µM unless noted.
`O=C(CCl)NC1c2ccccc2Oc2ccccc21`: the growth was 78.4%.

Take `COc1cccc(-c2nn(-c3ccccc3)cc2-c2ccnc(NCCCNS(=O)(=O)c3ccc(C(F)(F)F)cc3)c2)c1`: the growth is 12.4%.

Consider `O=C(O)c1ccc2c(c1)C(=O)c1ccccc1C2=O`, for which the growth is 102%.

As for `CCCn1cnc2c1c(=O)n(CCCCC(C)=O)c(=O)n2C`, the growth is 91.4%.

On to `CN1CSC(=S)N(Cc2ccccc2)C1`, for which the growth is 79.8%.

With `Cc1ccc(S(=O)(=O)N2CCc3ccc(O)c4c3C2Cc2cc(Cl)ccc2-4)cc1` (stereo not given), the growth was 85.3%.

In the case of `CNc1cc(C(=O)O)nc(NC)n1`, the growth was 105%.

`O=C(/C=C1\C(=O)N(Cc2ccc([N+](=O)[O-])cc2)c2ccccc21)c1ccc(OCCN2CCCC2)cc1`: the growth was 17.5%.

Take `Cc1cc(N(CCCNc2ccnc3cc(Cl)ccc23)Cc2ccco2)nc(N2CCN(C)CC2)n1`: the growth is 38%.

As to `CC(=O)OC1Oc2cc(C)c(C)cc2-c2oc(=O)c(-c3cc4ccccc4oc3=O)cc21` (stereo not given), the growth was 93.4%.

For the molecule `O=C(c1ccc(/C=C/c2n[nH]c3ccccc23)cc1)N1CCNCC1`, the growth is 31.7%.

Consider `CCCOC(=O)C(O)c1ccccc1` (stereo not given), for which the growth is 113%.

On to `N=C(N)c1ccc(-c2ccc(-c3ccc(Cl)cc3Cl)s2)cc1F`, for which the growth is -49.7% (active).

Regarding `Cc1cc(Nc2nc(N3CCOCC3)nc3ccccc23)n[nH]1`, the growth is 63.1%.

Regarding `C=C1C(=O)O[C@H]2[C@H]1CC/C(COC(=O)/C=C\C(=O)NCc1ccc(Cn3c(=O)sn(CCCl)c3=O)cc1)=C\CC[C@@]1(C)O[C@@H]21`, the growth was -19.4% (active).
